The text below walks through data of PubChem BioAssay (NCATS).

Inconclusive results are not listed. A call without a number means that no potency is given here. Activity calls are given as the source filed them. Calls follow the shape of the dose curve; as a rule, active = well fitted inhibition curve with a large enough effect; inconclusive = small, poorly fitted or top-dose-only effect; inactive = no such curve, though single readings can be large or run the other way.

The assay in a line: Counterscreen qHTS for small molecule stabilizers of the endoplasmic reticulum resident proteome: GLuc-NoTag assay (AID 1508627). Conditions: Gaussia luciferase NoTag secretion counterscreen, luminescence, thapsigargin 100 nM for final 4 h; series mostly up to 76.4 µM. The procedure, abridged:
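Secreted GLuc lacking the SERCaMP modification is measured in SH-SY5Y cells exposed to compound for 19 h and then to thapsigargin (100 nM, 4 h) to deplete ER calcium; hits retested at 11 concentrations, up to 76.6 uM.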
Background: A counterscreen serves to expose hits that act by an unwanted route or on another target.
Take `CN1CCC(Nc2ncc3ncnc(Nc4ccc(F)c(Cl)c4)c3n2)CC1`: the Potency result was “inactive”. With `CN(C)CCOC(c1ccccc1)c1ccc(Br)cc1` (stereo not drawn) the entry was “inactive”. As for `CC(CC1c2ccccc2CCc2ccccc21)CN(C)C` (stereo not drawn), the entry is “inactive”.
